Key:
Conditions in all cases: concentration: 1 μM, replicates: in singlicate; n = 1
[1] = test system: RPS6KA4(Kin.Dom.1-N-terminal)
[2] = test system: RPS6KA4(Kin.Dom.2-C-terminal)
[3] = test system: RPS6KA5(Kin.Dom.1-N-terminal)
[4] = test system: RPS6KA5(Kin.Dom.2-C-terminal)
[5] = test system: T1, RSK1(Kin.Dom.1-N-terminal)
T1 construct: gene RPS6KA1

[6] = test system: T2, RSK1(Kin.Dom.2-C-terminal)
T2 construct: gene RPS6KA1

[7] = test system: T3, RSK2(Kin.Dom.1-N-terminal)
T3 construct: gene RPS6KA3

[8] = test system: T4, RSK2(Kin.Dom.2-C-terminal)
T4 construct: gene RPS6KA3

[9] = test system: T5, RSK3(Kin.Dom.1-N-terminal)
T5 construct: gene RPS6KA2

[10] = test system: T6, RSK3(Kin.Dom.2-C-terminal)
T6 construct: gene RPS6KA2
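Also: KINOMEscan kinase panel screen.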

O=C(O)C(F)(F)F.O=c1[nH]ccc2nc(N[C@@H]3CCNC3)nc(Nc3cc(Cl)cc(Cl)c3)c12 [GSK2188764]
%Inh [1]: 94.6%
%Inh [2]: 99.9%
%Inh [3]: 65%
%Inh [4]: 86%
%Inh [5]: 96.7%
%Inh [6]: 64%
%Inh [7]: 98.3%
%Inh [8]: 30%
%Inh [9]: 94.8%
%Inh [10]: 55%

Cn1cc(-c2cnc(N)c3c(-c4ccc5c(c4)CCN5C(=O)Cc4ccccc4)csc23)cn1 [GSK2593074]
%Inh [1]: 1%
%Inh [2]: 38%
%Inh [3]: 0%
%Inh [4]: 2%
%Inh [5]: 9%
%Inh [6]: 42%
%Inh [7]: 0%
%Inh [8]: 9%
%Inh [9]: 0%
%Inh [10]: 7%

Cn1cc(-c2ccc3c(c2)CCN3C(=O)Cc2cc(F)cc(C(F)(F)F)c2)c2c(N)ncnc21 [GSK2635225]
%Inh [1]: 0%
%Inh [2]: 0%
%Inh [3]: 23%
%Inh [4]: 6%
%Inh [5]: 1%
%Inh [6]: 5%
%Inh [7]: 0%
%Inh [8]: 19%
%Inh [9]: 19%
%Inh [10]: 0%

CN1CCN(Cc2ccc(NC(=O)Nc3ccc(N(C)c4ccnc(Nc5ccc(CS(C)(=O)=O)cc5)n4)cc3)cc2)CC1.Cl [GW827654]
%Inh [1]: 39%
%Inh [2]: 16%
%Inh [3]: 0%
%Inh [4]: 0%
%Inh [5]: 75%
%Inh [6]: 15%
%Inh [7]: 0%
%Inh [8]: 46%
%Inh [9]: 42%
%Inh [10]: 25%

CN(c1ccc(NC(=O)Nc2cccc(Cl)c2)cc1)c1ccnc(N)n1.Cl [GW830707]
%Inh [1]: 21%
%Inh [2]: 0%
%Inh [3]: 4%
%Inh [4]: 0%
%Inh [5]: 0%
%Inh [6]: 0%
%Inh [7]: 0%
%Inh [8]: 0%
%Inh [9]: 0%
%Inh [10]: 0%

Fc1cc(Cl)ccc1Nc1ccnc2cc(-c3ccc(CN4CCOCC4)o3)ccc12 [GW560109]
%Inh [1]: 35%
%Inh [2]: 0%
%Inh [3]: 9%
%Inh [4]: 0%
%Inh [5]: 6%
%Inh [6]: 28%
%Inh [7]: 14%
%Inh [8]: 44%
%Inh [9]: 100%
%Inh [10]: 0%

CN(C)CCOc1ccc(-c2cc(-c3ccc(Cl)c(O)c3)c(-c3ccncc3)[nH]2)cc1.Cl.Cl [SB-684387]
%Inh [1]: 0%
%Inh [2]: 23%
%Inh [3]: 0%
%Inh [4]: 33%
%Inh [5]: 10%
%Inh [6]: 23%
%Inh [7]: 3%
%Inh [8]: 8%
%Inh [9]: 4%
%Inh [10]: 0%

O=C(Nc1n[nH]c2cc(-c3cccs3)ccc12)C1CC1 [SB-731284]
%Inh [1]: 0%
%Inh [2]: 11%
%Inh [3]: 0%
%Inh [4]: 0%
%Inh [5]: 8%
%Inh [6]: 0%
%Inh [7]: 41%
%Inh [8]: 0%
%Inh [9]: 0%
%Inh [10]: 0%

O=C(Nc1c(F)cccc1F)c1cc(C(=O)c2ccccc2F)c[nH]1 [GSK1326180]
%Inh [1]: 8%
%Inh [2]: 0%
%Inh [3]: 4%
%Inh [4]: 0%
%Inh [5]: 5%
%Inh [6]: 0%
%Inh [7]: 1%
%Inh [8]: 24%
%Inh [9]: 0%
%Inh [10]: 10%

N#CC1(c2cccc(C(=O)Nc3cccc(Oc4ccc5nc(NC(=O)C6CC6)sc5n4)c3)c2)CC1
%Inh [1]: 0%
%Inh [2]: 2%
%Inh [3]: 0%
%Inh [4]: 0%
%Inh [5]: 0%
%Inh [6]: 25%
%Inh [7]: 15%
%Inh [8]: 1%
%Inh [9]: 25%
%Inh [10]: 21%

COC(=O)Nc1nc2ccc(Oc3ccc(CC(=O)Nc4cc(C(F)(F)F)ccc4F)cc3)cc2[nH]1 [GW680903]
%Inh [1]: 0%
%Inh [2]: 0%
%Inh [3]: 1%
%Inh [4]: 0%
%Inh [5]: 65%
%Inh [6]: 4%
%Inh [7]: 0%
%Inh [8]: 5%
%Inh [9]: 4%
%Inh [10]: 0%

O=C(O)C(F)(F)F.O=c1[nH]ccc2nc(N[C@@H]3CCNC3)nc(Nc3ccc4c(c3)S(=O)(=O)CC4)c12 [GSK2181306]
%Inh [1]: 91.8%
%Inh [2]: 100%
%Inh [3]: 62%
%Inh [4]: 95.4%
%Inh [5]: 97.8%
%Inh [6]: 78%
%Inh [7]: 97.6%
%Inh [8]: 31%
%Inh [9]: 91.3%
%Inh [10]: 87%

CC(C)(C)c1ccc(C(=O)Nc2cn3cc(-n4ccnc4)ccc3n2)cc1
%Inh [1]: 0%
%Inh [2]: 22%
%Inh [3]: 10%
%Inh [4]: 31%
%Inh [5]: 0%
%Inh [6]: 0%
%Inh [7]: 25%
%Inh [8]: 0%
%Inh [9]: 0%
%Inh [10]: 0%

COc1cccc(NC(=O)NCCNc2ccnc(Nc3ccc(F)cc3)n2)c1 [GSK1379879]
%Inh [1]: 0%
%Inh [2]: 0%
%Inh [3]: 0%
%Inh [4]: 34%
%Inh [5]: 18%
%Inh [6]: 0%
%Inh [7]: 3%
%Inh [8]: 0%
%Inh [9]: 3%
%Inh [10]: 0%

Cc1ccc(Nc2ccnc(Nc3ccc(C)c(F)c3)n2)cc1O.Cl [GW582868]
%Inh [1]: 0%
%Inh [2]: 0%
%Inh [3]: 0%
%Inh [4]: 21%
%Inh [5]: 0%
%Inh [6]: 0%
%Inh [7]: 0%
%Inh [8]: 0%
%Inh [9]: 9%
%Inh [10]: 0%

Cc1cc(-c2c(-c3ccc(F)cc3)ncn2CCCN2CCOCC2)nc(N)n1 [SB-222517]
%Inh [1]: 18%
%Inh [2]: 0%
%Inh [3]: 23%
%Inh [4]: 4%
%Inh [5]: 30%
%Inh [6]: 49%
%Inh [7]: 34%
%Inh [8]: 0%
%Inh [9]: 9%
%Inh [10]: 21%
